In PubChem BioAssay (NCI) one finds growth data, which are given here for nine compounds.

Among the test systems are NCI-H23 lung; NCI-H226 lung; NCI-H322M lung; HOP-62 NSCLC; NCI-H460 lung; A549/ATCC NSCLC; 786-0 renal; COLO 205 colon; DU-145 prostate; K-562 leukemia; MALME-3M melanoma; MDA-MB-231 breast; RXF 393 renal; SF-268 CNS; SF-295 CNS; SF-539 CNS; UACC-257 melanoma; M14 melanoma.
What all share (assay): NCI-60 one-dose screen, 48 h (100 = growth as untreated, 0 = no growth, -100 = all killed)
Common to all, as to conditions: 10 µM unless noted

Each structure is given as a SMILES string. Compounds without any hit were thinned out: in the full panel of roughly 83,000, 20% have a hit.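 How to read the values: 0–100, growth inhibition (40 = 60% inhibited); 0, no net growth; -100 to 0, cell death (-40 = 40% of starting cells died; -100 = all dead).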 Unmarked numbers belong to inactive results. Activity calls are given as the source filed them. Rule for the calls: active = growth percent below 10; inactive = the rest.

As to `O=C(O)CS(=O)c1ccc(Cl)cc1` (stereo unspecified), the growth was 106% in the assay on NCI-H23 lung; 103% in the assay with NCI-H226 lung; 87.7% with NCI-H322M lung; 101% with HOP-62 NSCLC; 104% in the assay with NCI-H460 lung; 103% in the assay on A549/ATCC NSCLC. The growth in the assay with 786-0 renal was 95.7%; with COLO 205 colon, 107%; with DU-145 prostate, 109%; in the assay on K-562 leukemia, 81.8%; with MALME-3M melanoma, 99.8%; in the assay on MDA-MB-231 breast, 118%. Besides, the growth with RXF 393 renal is 103%; in the assay with SF-268 CNS, 109%; with SF-295 CNS it was 94.9%; in the assay with SF-539 CNS, 106%; in the assay with UACC-257 melanoma it was 99.3%; in the assay with M14 melanoma, 102%.

For `CC(=O)/C(=C\c1c(-c2ccccc2)[nH]c2ccccc12)S(=O)(=O)c1ccccc1`, the growth was -19.8% (active) with NCI-H23 lung; 23.2% in the assay on NCI-H226 lung; 43.1% in the assay on NCI-H322M lung; 6.39% (active) in the assay on HOP-62 NSCLC; 2.86% (active) in the assay with NCI-H460 lung; 19.6% with A549/ATCC NSCLC. Further, the growth was 9.85% (active) in the assay with 786-0 renal; 12% in the assay with COLO 205 colon; -18.7% (active) with DU-145 prostate; -53.4% (active) with K-562 leukemia; 62.6% in the assay with MALME-3M melanoma; 4.14% (active) in the assay with MDA-MB-231 breast. For the same compound, the growth in the assay on RXF 393 renal is -28.2% (active); in the assay on SF-268 CNS it was 7.87% (active); in the assay on SF-295 CNS it was -41.4% (active); in the assay on SF-539 CNS, -38.1% (active); in the assay with UACC-257 melanoma, -6.16% (active); in the assay with M14 melanoma, 5% (active).

In the case of `CCn1cnc(C[C@H](NC(=O)[C@@H](NC(=O)Nc2cc(C(F)(F)F)cc(C(F)(F)F)c2)C(C)(C)C)C(=O)OC)c1`, the growth in the assay on NCI-H23 lung is -84.2% [100 µM] (active); in the assay with NCI-H226 lung, -49.5% [100 µM] (active); in the assay with NCI-H322M lung, -96.3% [100 µM] (active); in the assay on HOP-62 NSCLC it was -95.5% [100 µM] (active); with NCI-H460 lung, -57.2% [100 µM] (active); in the assay on A549/ATCC NSCLC it was -80.1% [100 µM] (active). The growth was -83.9% [100 µM] (active) in the assay with 786-0 renal; -80% [100 µM] (active) in the assay on COLO 205 colon; -95.1% [100 µM] (active) in the assay on DU-145 prostate; -47% [100 µM] (active) with K-562 leukemia; -82.5% [100 µM] (active) in the assay on MALME-3M melanoma; -93.6% [100 µM] (active) in the assay with MDA-MB-231 breast. In addition, the growth is -83.7% [100 µM] (active) in the assay on RXF 393 renal; -89.2% [100 µM] (active) with SF-268 CNS; -88.6% [100 µM] (active) in the assay with SF-295 CNS; -93.4% [100 µM] (active) in the assay with SF-539 CNS; -96.2% [100 µM] (active) in the assay on UACC-257 melanoma; -90.8% [100 µM] (active) with M14 melanoma.

As for `O=C(Nc1ccc(-n2cc(-c3ccncc3)c(-c3ccc(Cl)c(O)c3)n2)cc1)c1ccc(Cl)c(Cl)c1`, the growth is 45.7% in the assay with NCI-H23 lung; 107% in the assay with NCI-H226 lung; 97.1% in the assay on NCI-H322M lung; 6.9% (active) in the assay with HOP-62 NSCLC; 8.3% (active) in the assay with NCI-H460 lung; 43.6% with A549/ATCC NSCLC. The growth in the assay with 786-0 renal is -63.5% (active); with COLO 205 colon, 51.9%; with DU-145 prostate, 61.8%; in the assay on K-562 leukemia, 10.3%; with MALME-3M melanoma, 43.6%; in the assay with MDA-MB-231 breast, 31.5%. Besides, the growth in the assay with RXF 393 renal was -52.1% (active); in the assay on SF-268 CNS it was 61.1%; with SF-295 CNS it was -50.3% (active); in the assay on SF-539 CNS, 23.5%; in the assay with UACC-257 melanoma, 58.6%; with M14 melanoma it was -65.8% (active).

Turning to `O=C(Nc1ccc(-n2cc(-c3ccncc3)c(-c3ccc(Cl)c(O)c3)n2)cc1)c1cc(Cl)cc(Cl)c1`, the growth in the assay with NCI-H23 lung was 60.3%; in the assay with NCI-H226 lung, 111%; in the assay on NCI-H322M lung, 60.4%; with HOP-62 NSCLC, 22.2%; in the assay with NCI-H460 lung, 14.1%; in the assay on A549/ATCC NSCLC, 41.4%. The growth with 786-0 renal was -39% (active); in the assay with COLO 205 colon, 72.9%; in the assay on DU-145 prostate, 72.8%; in the assay with K-562 leukemia, 13.9%; with MALME-3M melanoma, 24.7%; in the assay on MDA-MB-231 breast, 24.2%. Besides, the growth in the assay on RXF 393 renal is -69% (active); in the assay on SF-268 CNS, 74.5%; with SF-295 CNS, -61.6% (active); in the assay on SF-539 CNS it was 26%; in the assay on UACC-257 melanoma it was 54.7%; in the assay with M14 melanoma, -49.1% (active).

Take `CCCCCCCCCCCCCCCCNC(=O)Nc1ccc(C)c(NC(=O)NCCCCCCCCCCCCCCCC)c1`: the growth is 111% in the assay on NCI-H23 lung; 98.9% in the assay on NCI-H226 lung; 108% in the assay on NCI-H322M lung; 98% in the assay on HOP-62 NSCLC; 103% in the assay on NCI-H460 lung; 104% in the assay on A549/ATCC NSCLC. Also, the growth with 786-0 renal was 118%; with COLO 205 colon, 116%; with DU-145 prostate it was 112%; in the assay with K-562 leukemia it was 105%; with MALME-3M melanoma, 89.8%; in the assay with MDA-MB-231 breast, 89.9%. Also, the growth with RXF 393 renal was 108%; with SF-268 CNS, 114%; in the assay on SF-295 CNS, 114%; in the assay with SF-539 CNS, 110%; in the assay on UACC-257 melanoma, 105%; in the assay with M14 melanoma it was 108%.

Regarding `COCn1c(C(=O)OC)cc2oc(/C=C3/SC(=S)N(N)C3=O)cc21`, the growth in the assay on NCI-H23 lung was 103%; in the assay with NCI-H226 lung, 115%; with NCI-H322M lung, 77.5%; in the assay on HOP-62 NSCLC, 122%; in the assay on NCI-H460 lung it was 105%; with A549/ATCC NSCLC it was 105%. Also, the growth is 96.5% with 786-0 renal; 110% in the assay on COLO 205 colon; 94.1% in the assay on DU-145 prostate; 63.7% with K-562 leukemia; 45.8% in the assay with MALME-3M melanoma; 110% in the assay with MDA-MB-231 breast. The growth in the assay with RXF 393 renal is 27.6%; in the assay on SF-268 CNS it was 73.1%; in the assay with SF-295 CNS, 82.3%; in the assay on SF-539 CNS, 90.3%; with UACC-257 melanoma it was 113%.

`COc1cc2cn3c4ccc(O)cc4[nH]c(=O)c3c2cc1OC`: the growth with NCI-H23 lung is -6.02% (active); with NCI-H226 lung it was 8.14% (active); in the assay on NCI-H322M lung, 1.3% (active); in the assay on HOP-62 NSCLC it was 4.45% (active); in the assay with NCI-H460 lung it was -55.7% (active); in the assay on A549/ATCC NSCLC it was 10.6%. In addition, the growth with 786-0 renal is 1.09% (active); with COLO 205 colon, -19.5% (active); in the assay with DU-145 prostate, 3.02% (active); in the assay with K-562 leukemia it was 3.94% (active); with MALME-3M melanoma, 1.16% (active); in the assay on MDA-MB-231 breast, 30.9%. In addition, the growth in the assay on RXF 393 renal was 26.8%; in the assay on SF-268 CNS, 18.1%; in the assay with SF-295 CNS it was -11% (active); in the assay on SF-539 CNS, 5.31% (active); with UACC-257 melanoma, -10.1% (active); with M14 melanoma, 3.61% (active).

With `COC(=O)c1cc(O)c2cc3c(cc2c1-c1cc(OC)c(OC)c(OC)c1)OCO3`, the growth is 49.9% in the assay with NCI-H23 lung; 50.6% in the assay on NCI-H226 lung; 59.9% in the assay on NCI-H322M lung; 28% in the assay on HOP-62 NSCLC; 14.7% in the assay with NCI-H460 lung; 45.1% in the assay with A549/ATCC NSCLC. Besides, the growth in the assay with 786-0 renal is 29.6%; in the assay on COLO 205 colon it was 5.08% (active); in the assay with DU-145 prostate, 40.6%; in the assay on K-562 leukemia, 15.4%; in the assay with MALME-3M melanoma it was 48.3%; in the assay with MDA-MB-231 breast, 40.2%. For the same compound, the growth with RXF 393 renal was -31.3% (active); in the assay with SF-268 CNS, 47.8%; with SF-295 CNS, 26.3%; with SF-539 CNS, 13.3%; in the assay with UACC-257 melanoma, 60.1%; in the assay with M14 melanoma, 19%.
